Bioassay records deposited in PubChem by National Center for Advancing Translational Sciences (NCATS).
Only some compounds are listed: those with a hit (about 15% of all), similar ones and a draw of the others.
Gal4-VP16 FLuc = Gal4-VP16 reporter inhibition counter-screen; Drosophila S2 Gal4-VP16 UAS-luciferase, luminescence, 20 h; Potency, µM (titrated, usually from 53.6 µM), inactives show at the top dose activity, negative = inhibition, actives largely listed as inhibitors; 310,000 compounds, 3.5% hits;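 further: Gal4-VP16 expression switched on by copper sulfate through the metallothionein promoter; nearly all actives have a fitted effect of over 50% in size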
RORgamma inh = ROR gamma (mouse) transcription inhibition; Drosophila S2 Gal4-RORgamma UAS-luciferase reporter, 20 h; Potency, µM (doses to about 53.6 µM), inactives show at the highest dose activity change, negative = inhibition, usual class: inhibitors; AID 2551; 310,000 compounds, 5.4% hits; further: nearly all actives have a fitted effect of over 60% in size
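Schneider cells (Drosophila), stable Gal4 DBD–ROR gamma + UAS-luc; 1 hr cmpd preincubation; Cu2+ induction 700 uM final; 20 hr ambient; luminescence.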
DT40 TDP1 CPT = growth inhibition of DT40 Tdp1-/-;hTDP1 cells with camptothecin (screen for TDP1 inhibitors); chicken DT40 Tdp1-/-;hTDP1 cells + 20 nM CPT, ATP luminescence, 48 h; Potency, µM (titrated, usually from 46.2 µM), without a hit: top-dose activity change, negative = growth inhibition, most hits filed as inhibitors; 420,000 compounds, 12% hits; AID 686979; further: nearly all actives have a fitted effect of over 55% in size
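Chicken DT40 Tdp1-/- cells stably complemented with human TDP1 were seeded at 400 cells/well in medium containing 20 nM camptothecin, exposed to pin-transferred compounds, and grown at 37 °C for at least 48 hr. Viability was read as ATP luminescence.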
12-LOX inh = inhibitors of human 12S-lipoxygenase ALOX12; P18054; purified 12hLO, xylenol orange hydroperoxide absorbance; Potency, µM (top dose mostly 108 µM), for the others: top-dose activity change, negative = inhibition, most hits filed as inhibitors; 580,000 compounds, 1.1% hits; AID 1671190
Target sequence (P18054 whole entry, looked up): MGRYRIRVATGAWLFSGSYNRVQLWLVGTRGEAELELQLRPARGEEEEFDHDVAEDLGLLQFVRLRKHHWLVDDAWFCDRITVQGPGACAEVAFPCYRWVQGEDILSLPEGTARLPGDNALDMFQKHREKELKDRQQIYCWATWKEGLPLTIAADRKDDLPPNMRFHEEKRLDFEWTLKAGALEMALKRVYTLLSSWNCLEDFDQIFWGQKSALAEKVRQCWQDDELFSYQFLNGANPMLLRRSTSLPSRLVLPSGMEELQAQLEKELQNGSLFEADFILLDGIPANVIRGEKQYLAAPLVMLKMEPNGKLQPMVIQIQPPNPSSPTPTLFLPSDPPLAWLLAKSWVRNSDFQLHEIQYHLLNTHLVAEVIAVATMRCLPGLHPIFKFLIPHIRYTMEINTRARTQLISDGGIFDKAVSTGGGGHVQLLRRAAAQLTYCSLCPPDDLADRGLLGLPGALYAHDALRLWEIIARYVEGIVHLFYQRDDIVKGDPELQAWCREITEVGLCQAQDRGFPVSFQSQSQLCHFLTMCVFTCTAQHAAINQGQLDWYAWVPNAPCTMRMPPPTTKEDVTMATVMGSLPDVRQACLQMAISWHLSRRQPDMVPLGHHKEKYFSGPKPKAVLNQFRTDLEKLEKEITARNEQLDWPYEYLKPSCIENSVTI
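Purified human 12hLO (150 nM final) in 25 mM Hepes, 0.01% Triton X-100, pH 7.0 was preincubated 15 min at room temperature with compound. Then 40 uM arachidonic acid was added, 30 min. Hydroperoxide was read by Fe-XO absorbance ratio 573/405 nm.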
DT40 TDP1 no CPT = qHTS for Inhibitors of human tyrosyl-DNA phosphodiesterase 1 (TDP1): qHTS in cells in absence of CPT; 420,000 compounds, 15% hits; DT40 Tdp1-/- hTDP1 cells, no CPT, ATP luminescence, 48 h; Potency, µM (series often up to 46.2 µM), inactives show top-dose activity change, negative = growth inhibition, usual class: inhibitors; AID 686978, 2013; further: nearly all actives have a fitted effect of over 55% in size
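Seeded 400 DT40-hTDP1 cells/well (vehicle DMSO, no 20 nM CPT); pinned compounds; ≥48 hr at 37 °C; CellTiter-Glo luminescence as viability measure.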
ELG1 repair inh = blocks ELG1-dependent DNA repair in HEK293T cells; 330,000 compounds, 2.3% hits; HEK293T ELG1-luciferase reporter, luminescence, 16 h; DNA damage induced by 5-fluorouridine; Potency, µM (series often up to 46.1 µM), for inactives: at the top dose activity change, negative = inhibition, actives largely listed as inhibitors; further: nearly all actives have a fitted effect of over 55% in size
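HEK293T cells expressing luciferase-tagged ELG1 (2,000/well) received 5-Fluorouridine plus compound or DMSO for 16 hr at 37 °C. Luciferase was read by ONE-Glo luminescence after 30 min at room temperature.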
The depositor's hits bear a star; ? = inconclusive; . = not tested or not shown; [ ] = dose if it differs, or a comment. The call rests on the fitted dose curve; in most records, active means well fitted curve in the direction sought with a large enough effect; inconclusive means small, poorly fitted or top-dose-only effect, or another doubt; inactive means no such curve, though single readings can be large; an effect the other way counts as inactive or inconclusive. On the % scale 0 is the no-effect control and ±100 the full control effect; potency means the concentration at half of the fitted maximal effect.

SMILES	Gal4-VP16 FLuc	RORgamma inh	DT40 TDP1 CPT	12-LOX inh	DT40 TDP1 no CPT	ELG1 repair inh
CC(NC(=O)c1cc2ccccc2[nH]1)c1ccccc1 (stereo not given)	.	.	.	21%	.	.
COc1cc(-c2cc(OC)c3c(C)oc(C)c3c(=O)c2)ccc1O	7%	5%	?	?	?	11%
CC(=O)c1cc(C)cc(C(C)=O)c1O	.	.	.	1%	.	.
CCC1(C)Cc2c(sc3c2c(=O)n(C)c2nnc(SCc4ccccc4)n32)CO1 (stereo not given)	-10%	?	18µM*	4%	?	0%
CCOC(=O)C1C(=O)OC(C)(C)C1C(CC)C(=O)c1c(C)cc(C)cc1C (stereo not given)	-1%	-12%	18µM*	?	9.2µM*	?
CC(Oc1ccccc1)C(=O)N1CCN(Cc2cc(=O)n3nc(-c4ccccc4F)sc3n2)CC1 (stereo not given)	.	.	.	10%	.	.
CCOC(=O)c1c(-c2ccc(C)o2)csc1NC(=O)COC(=O)c1cccs1	20µM*	?	?	-21%	18µM*	-10%
Cn1c(NC(=O)c2cccc(Cn3cc(Cl)cn3)c2)nc2ccccc21	2.8µM*	1.8µM*	?	7%	?	?
CC(C)(C)c1ccc(SC2=C[C@@]3(O)CC[C@@H](O)[C@@](Sc4ccc(C(C)(C)C)cc4)(C2=O)[C@H]3O)cc1	.	.	4.6µM*	?	3.3µM*	.
COc1cc(/C=N/N2CCN(C3c4ccccc4-c4ccccc43)CC2)ccc1O	?	43%	26µM*	11%	23µM*	?
CCOC(=O)c1c(CSC(=N)N)n(-c2ccccc2)c2cc(Br)c(OC(C)=O)cc12	-12%	-25%	?	?	18µM*	?
O=C(CN1CC[n+]2c(-c3ccccc3)csc21)c1ccc(Br)cc1	?	?	2.9µM*	?	2.1µM*	16µM*
CC(=O)Nc1cccc(C(=O)NC2(c3ccc(F)cc3)CCC2)c1	.	.	.	-1%	.	.
Cc1ccc(CCNC(=O)CN(c2cc(C)cc(C)c2)S(=O)(=O)c2c(C)noc2C)cc1	-8%	-20%	-22%	-2%	?	29%
N#CCCn1c(=O)c(-c2cc(F)cc(F)c2)nc2cnc(Nc3ccccc3)nc21	-2%	11%	2%	?	4%	.
COc1cc(-c2nc3c(c(C)nn3-c3ccccc3)c3cc(OC)c(OC)cc23)ccc1O	-10%	18%	?	-1%	21µM*	18µM*
COc1c(Cl)cc(C(=O)N2CCN(Cc3cc(=O)n4ccsc4n3)CC2)cc1Cl	.	.	.	1%	.	.
CCc1ccccc1NC(=O)N1CCC2(CC1)SCC(=O)N2Cc1ccco1	.	.	.	52%	.	.
Cc1cc(S(=O)(=O)N2CCCC(N(C)CCc3ccccn3)C2)c(C)cc1Cl (stereo not given)	1%	-14%	21µM*	?	21µM*	?
Cc1onc(-c2ccccc2)c1C(=O)Nc1nnc(COc2ccc(Cl)cc2)s1	-18%	?	5.8µM*	.	8.2µM*	-1%
Cc1cc(C)c2[nH]c(=O)c(CN(Cc3nnnn3C3CCCC3)C3CCCCC3)cc2c1	4%	-3%	-7%	.	-15%	4%
CCn1c(=O)n(CC)c2cc(Sc3ccccc3)c(NC(=O)c3cccc(F)c3)cc21	.	.	.	18%	.	.
O=C(CCn1ccn2nc3c(c2c1=O)CCCC3)NC1CCCCCC1	.	.	.	12%	.	.
CC1=CC(=O)C=C(C)C1=NOC(=O)/C=C\c1ccccc1	?	?	16µM*	-12%	-6%	7%
CCOC(=O)c1cccc(NC(=O)c2ccc3nc(C(C)C)oc3c2)c1	.	.	?	-12%	?	.
SMILES	Gal4-VP16 FLuc	RORgamma inh	DT40 TDP1 CPT	12-LOX inh	DT40 TDP1 no CPT	ELG1 repair inh
O=[N+]([O-])c1cccc(S(=O)(=O)Nc2cccc(-c3ccc(N4CCOCC4)nn3)c2)c1	.	.	-13%	-25%	-22%	?
C/C(CC(=O)Nc1ccc(N(C)C)cc1)=N\NC(=O)c1ccccc1O	?	23%[1.91 µM]	-17%	11%	-2%	?
Cc1ccc(Oc2ccccc2NC(=O)Cc2nn(C)c(=O)c3ccccc23)cc1	.	.	.	-8%	.	.
Cc1ccc(-c2cc(C(=O)N3CCOCC3)no2)cc1	14µM*	7.9µM*	-10%	-4%	-1%	?
CCOc1ccc(-c2nc(C#N)c(N3CCN(C(=O)c4ccco4)CC3)o2)cc1	.	.	.	-7%	.	.
CCc1c(C)nc2[nH]nc(-c3ccccc3)n2c1=O	-3%	59%	?	14%	?	?
CCOC(=O)c1cc(S(=O)(=O)N2CCN(c3cc(C)ccc3C)CC2)[nH]n1	.	.	?	0%	?	.
Cn1c(SCC(=O)N2CCc3ccccc32)nnc1-c1cccc(NC(=O)c2ccccc2F)c1	.	.	.	35µM*	.	.
CC(=O)C1=C(O)C(=O)N(c2nccs2)C1c1ccccc1 (stereo not given)	21%	1%	-24%	8.9µM*	-25%	-13%
CCN(CC(=O)NC(C)(C)C)Cc1cccc2cccnc12	.	.	.	7%	.	.
O=C(COc1ccccc1Cl)Nc1nc(-c2ccc(Br)o2)ns1	.	.	.	-9%	.	.
CC(C)CCN1CCC(N2CCN(S(=O)(=O)c3ccc4c(c3)CCC4)CC2)C1=O (stereo not given)	.	.	.	-6%	.	.
COC(=O)c1ccc(C(=O)NC2CCCc3c2cnn3-c2cc(F)cc(F)c2)nc1 (stereo not given)	-16%	16%	2.9µM*	-14%	2.1µM*	21µM*
Cc1ccccc1NC(=O)c1c(C)oc2ncnc(N3CCOCC3)c12	.	.	.	-7%	.	.
COC(=O)c1cc(NC(=O)CN(c2ccccc2)S(=O)(=O)N(C)C)ccc1Cl	.	.	?	-7%	23µM*	.
CCN(c1ccccc1C)S(=O)(=O)c1ccc(N2CCCCS2(=O)=O)cc1	.	.	2%	-21%	-27%	.
CC(=O)NC1C(=O)N(CCc2ccccc2)c2ccc(Br)cc21 (stereo not given)	-16%	13%	?	25%	-28%	-3%
c1ccc(-c2noc(-c3cccc4ccccc34)n2)nc1	10µM*	?	3%	11%	-23%	?
O=C(NC1CCCCCC1)c1nc(Cc2c[nH]c3ccccc23)no1	.	.	.	-6%	.	.
COc1ccc2c(c1)C(CC(C)=O)N(c1ccc(-c3cccs3)cc1)C(c1ccsc1)=C2 (stereo not given)	.	.	3.7µM*	0%	4.6µM*	.
COC(=O)c1ccc(-n2c(C)cc(C(=O)CSc3ccc(NC(C)=O)cc3)c2C)cc1	7%	?	?	-16%	23µM*	?
COc1ccc(C)cc1NC(=O)Nc1cccc(OCc2cc(=O)n3ccc(C)cc3n2)c1	.	.	9.2µM*	-23%	9.2µM*	.
